# From PubChem BioAssay (Tox21)
# Results filed as inconclusive are left out. Where a call stands in place of a potency, no number is given. Unmarked numbers belong to inactive results. Active and inactive are the calls of the source. The call rests on the fitted dose curve; in most records, active means well fitted activation curve with a large enough effect in the signal ratio in the repeat runs (not every such curve was filed as active); inconclusive means weak or mixed curves; inactive means flat fitted curve, though single readings scatter; the % refers to the signal ratio.
# Assay: p53 small molecule agonists, cell-based qHTS assay (AID 1963582)
# Method in brief: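 Read-out is beta-lactamase FRET fluorescence after 2 h at room temperature with LiveBLAzer B/G substrate. p53 response element-bla cells were treated 16 h at 37 C with compounds in DMSO, added 5 h after seeding.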
Structure (SMILES),Potency,activation
COc1cccc(Br)c1,inactive,
CO[Si](CCCNCCNCCN)(OC)OC,inactive,
N[C@H](C(=O)O)c1ccc(O)cc1,,-1.96% [at 13.5 µM]
CCSC(=O)N(CC)CC,inactive,
CC1OC1C1CCC2(C)OC2C1 (centres undefined),inactive,
CC(=O)N1C[C@H](O)C[C@H]1C(=O)O,inactive,
Cc1cc(C)c(S(=O)(=O)O)cc1N=Nc1cc(S(=O)(=O)O)c2ccccc2c1O,inactive,
CC(=O)N[C@@H](Cc1ccc(O)cc1)C(=O)O,inactive,
O=S(=O)(O)c1cccc2c(S(=O)(=O)O)cccc12,inactive,
O=C(O)c1ccc(CO)o1,inactive,
CC(C)CCCCCCCCCCCCCCC(=O)O,inactive,
CC(=O)OCC1=C(C(=O)O)N2C(=O)[C@@H](NC(=O)Cc3cccs3)[C@H]2SC1,inactive,
CC(C#N)(CCC(=O)O)N=NC(C)(C#N)CCC(=O)O (centres undefined),inactive,
CCOC(=O)CN1CCCC1=O,inactive,
Cc1ccc(N=Nc2c(O)ccc3ccccc23)c(C)c1,inactive,
CC(C)CCO,inactive,
CCCCCCCCCCCCI,inactive,
Nc1ccc(Oc2ccc(Cl)cc2)cc1,inactive,
C=CCCC=C,inactive,
Nc1ccccc1S(=O)(=O)O,inactive,
ON(Cc1ccccc1)Cc1ccccc1,inactive,
NS(=O)(=O)c1ccc(N2CCCCS2(=O)=O)cc1,inactive,
C/C=C/C(=O)C1=C(C)C=CCC1(C)C,inactive,
O=c1[nH][nH]c(=O)c2cc([N+](=O)[O-])ccc12,inactive,
CC(C)CCCCCOC(=O)CCS,inactive,

Structure (SMILES),Potency,activation
C[Si](C)(C)Cl,inactive,
O=CC1CC1,inactive,
COc1ccc2cc1Oc1cc3c(cc1OC)CC[N+](C)(C)[C@H]3Cc1ccc(cc1)Oc1c(OC)c(OC)cc3c1[C@@H](C2)[N+](C)(C)CC3,inactive,
Oc1c(Cl)ccc(Cl)c1Cl,inactive,
CC1=CCC(C(C)(C)O)CC1 (centres undefined),inactive,
CC(CCO)CCc1ccccc1 (centres undefined),inactive,
CCC(C)C1N=C(C)C(C)S1 (centres undefined),inactive,
CC(CO)CO,inactive,
O=c1[nH]c(=O)n([C@H]2CCCO2)cc1F,inactive,
COCCCOc1ccnc(CS(=O)c2nc3ccccc3[nH]2)c1C (centres undefined),inactive,
CCCCCC1CCC(=O)O1 (centres undefined),inactive,
CC(C)Oc1ccc2c(=O)c(-c3ccccc3)coc2c1,inactive,
CCCCOCCCC,inactive,
Cc1ccccc1N=O,inactive,
CCCOCCC,inactive,
Clc1ccc(C(c2ccccc2Cl)C(Cl)Cl)cc1 (centres undefined),inactive,
O=C(CCCN1CCC(O)(c2cccc(C(F)(F)F)c2)CC1)c1ccc(F)cc1,inactive,
CC1CNCC(C)O1 (centres undefined),inactive,
CC[C@H]1CN2CCc3cc(OC)c(OC)cc3[C@@H]2C[C@@H]1C[C@H]1NCCc2cc(OC)c(OC)cc21,inactive,
Oc1ccc(OCc2ccccc2)cc1,inactive,
CCCCCCCCCCCCCCC(=O)O,inactive,
NC(=O)c1ccc([N+](=O)[O-])cc1,inactive,
c1ccc(Nc2cccc3ccccc23)cc1,inactive,
CC(=O)O[C@]1(C(C)=O)CC[C@H]2[C@@H]3C=C(C)C4=CC(=O)CC[C@]4(C)[C@H]3CC[C@@]21C,inactive,
COc1ccc2cc(C=O)ccc2c1,inactive,

Structure (SMILES),Potency,activation
CC(C)COC(=O)c1ccccc1O,inactive,
O=c1[nH]c(=O)c2ccccc2o1,inactive,
CC(C)(C)c1nnc(NS(=O)(=O)c2ccc(N)cc2)s1,inactive,
CC1CC(O)CC(C)(C)C1 (centres undefined),inactive,
NCC1(Cc2noc(=O)[nH]2)CCCCC1,inactive,
CC(C)(C)C(=O)C(Oc1ccc(Cl)cc1)n1ccnc1 (centres undefined),inactive,
Cn1c(=O)c2[nH]c(Br)nc2n(C)c1=O,inactive,
C=C(C)C(=O)OCCNC(C)(C)C,inactive,
CCOC(=O)c1ccc(OCCN2C[C@H](O)[C@@H](O)[C@H](O)[C@H]2CO)cc1,inactive,
COC(C)(C)CCO,inactive,
N#CCC(=O)O,inactive,
CC(=O)Nc1c(I)cc(I)c(C(=O)O)c1I,inactive,
CC(=C(CCOC(=O)C(C)C)SSC(CCOC(=O)C(C)C)=C(C)N(C=O)Cc1cnc(C)nc1N)N(C=O)Cc1cnc(C)nc1N,inactive,
CCc1c(C(=O)O)c(=O)cnn1-c1ccc(Cl)cc1,inactive,
c1cnccn1,inactive,
NC(=O)c1cccc([N+](=O)[O-])c1,inactive,
CCn1c2ccccc2c2ccccc21,inactive,
CCc1ccc(C=O)cc1,inactive,
CCN1CCC[C@H]1CNC(=O)c1c(O)c(Cl)cc(Cl)c1OC,inactive,
c1ccc(CNc2ncnc3c2ncn3C2CCCCO2)cc1 (centres undefined),inactive,
CC1(C)C(O)C(C)(C)C1O (centres undefined),inactive,
Nc1nccs1,inactive,
CCc1c(Br)c(Br)c(Br)c(Br)c1Br,inactive,
Clc1ccccc1C(c1ccccc1)(c1ccccc1)n1ccnc1,inactive,
